PubChem BioAssay (NCI)
Compounds without any hit were thinned out: in the full panel of roughly 79,000, 15% have a hit. Active and inactive are the calls of the source. No stated cut-off is given here; in the data, active means growth inhibition above about 70%; inactive means the rest.

Assay: NCI Yeast Anticancer Drug Screen. Data for the wt1 strain (AID 149);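 further: 0% = growth of vehicle-treated wt1 cultures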
Details: S. cerevisiae wt1 strain (SPY 50644) growth inhibition; at 11.0 µM; hits give high values
In short: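 Yeast wt1 strain exposed to compounds; growth inhibition measured relative to vehicle-treated controls.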
For `CN(C)c1ccc(C2CC(C)(O)Oc3cc4c(cc32)OCO4)cc1` (configuration not stated), the growth inhibition was 1% (inactive).
In the case of `C[Si](C)(C)/C=C/CCNC(C#N)c1ccccc1` (configuration not stated), the growth inhibition is reported as 41% (inactive).
With `CN(C)CCOC1(Cc2ccc(F)cc2)CCC(C(C)(C)C)CC1` (configuration not stated) the growth inhibition was -11% (inactive).
In the case of `CC(=O)Nc1ccc2c(c1)Cc1cc(N=C3C=CC(=O)O3)ccc1-2`, the growth inhibition is reported as 41% (inactive).
For `O=C1C=C(Cl)C(=O)C(c2ccc(Cl)cc2)=C1`, the growth inhibition was 21% (inactive).
For `CNCCCNc1c2ccccc2nc2cccc([N+](=O)[O-])c12`, the growth inhibition was 77% (active).
In the case of `CC(C)OC(=O)c1ccc(CCc2cc(O)c(Br)cc2O)cc1`, the growth inhibition is reported as 45% (inactive).
With `CCc1cc(O)c(Cl)c(C)c1Cl` the growth inhibition was 14% (inactive).
With `C(=Nc1ccc(-c2cc(-c3ccccc3)nc3ccc4ccccc4c23)cc1)c1ccccc1` the growth inhibition was 9% (inactive).
For `CSc1nc(C)c(CCOC(C)=O)c(N=P(c2ccccc2)(c2ccccc2)c2ccccc2)n1`, the growth inhibition was -2% (inactive).
In the case of `CS(=O)(=O)SCc1ccc([N+](=O)[O-])cc1`, the growth inhibition is reported as 38% (inactive).
For `COC1=C(OC)C(=O)C(Sc2ccc3ccccc3c2)=CC1=O`, the growth inhibition was -13% (inactive).
In the case of `Cc1cc(-c2cc(C)c(O)c(C(C)(C)C)c2)cc(C(C)(C)C)c1O`, the growth inhibition is reported as -44% (inactive).
In the case of `Nc1cc(N)c(N=Nc2cccc3c(S(=O)(=O)O)cccc23)cc1N=Nc1cc([N+](=O)[O-])ccc1O`, the growth inhibition is reported as 7% (inactive).
For `Nc1ccc(F)cc1S`, the growth inhibition was 6% (inactive).
In the case of `Brc1ccccc1-c1ncc(-c2ccccc2)o1`, the growth inhibition is reported as -12% (inactive).
In the case of `COc1cc(C2SCC(=O)N2c2ccc(-c3ccc(-n4c(-c5ccccc5)nc5ccccc5c4=O)cc3)cc2)ccc1O` (configuration not stated), the growth inhibition is reported as -1% (inactive).
